# Source: PubChem BioAssay (NCI)
# The panel holds about 83,000 compounds, 20% with a hit somewhere; the sample as a whole holds those more often.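 Growth was measured after 48 h exposure to one concentration of compound in 96-well plates. Values under 10 count as active.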 Values without a mark were called inactive. Calls of active or inactive are those of the source.
# What was measured:
# Experiment in all cases: NCI-60 one-dose screen, 48 h (100 = growth as untreated, 0 = no growth, -100 = all killed)
# Conditions in all cases: 10 µM unless noted
# NCI-H23 lung = test system: NCI-H23 lung
# NCI-H226 lung = test system: NCI-H226 lung
# NCI-H322M lung = test system: NCI-H322M lung
# HOP-62 NSCLC = test system: HOP-62 NSCLC
# NCI-H460 lung = test system: NCI-H460 lung
# NCI-H522 lung = test system: NCI-H522 lung
# A549/ATCC NSCLC = test system: A549/ATCC NSCLC
# 786-0 renal = test system: 786-0 renal
# COLO 205 colon = test system: COLO 205 colon
# HOP-92 NSCLC = test system: HOP-92 NSCLC
Compound,growth (NCI-H23 lung),growth (NCI-H226 lung),growth (NCI-H322M lung),growth (HOP-62 NSCLC),growth (NCI-H460 lung),growth (NCI-H522 lung),growth (A549/ATCC NSCLC),growth (786-0 renal),growth (COLO 205 colon),growth (HOP-92 NSCLC)
Cc1ccc(-c2csc(NC(=O)CSc3nc(-c4ccccc4)cc(=O)[nH]3)n2)cc1,92.2%,103%,93.4%,100%,101%,80.3%,91.7%,104%,109%,–
CCCCCCCCO/N=C\c1c2c(O)c3c(O)c(C)c4c(c3c1O)C(=O)C(C)(O/C=C\C(OC)C(C)C(OC(C)=O)C(C)C(O)C(C)C(O)C(C)/C=C\C=C(\C)C(=O)N2)O4 (stereo not given),22.2%,28%,45.9%,36%,3.79% (active),5.64% (active),17.4%,27.9%,4.9% (active),–
CC1=C(C(=O)/C=C/c2c[nH]c3ccccc23)C(c2ccccc2)NC(=S)N1 (stereo not given),94.5%,80.4%,101%,97.9%,99.6%,89%,106%,102%,121%,–
NC(=NCc1ccccc1)C(N=Nc1ccccc1)C(=O)NCc1ccccc1 (stereo not given),65.3%,109%,101%,92.2%,50.1%,63.4%,1.29% (active),92.4%,79.5%,–
Nc1c(C(=O)Nc2cccc3cnccc23)sc2nc3c(cc12)C(=O)CCC3,92.6%,92.7%,102%,90.5%,78.2%,40.4%,87.4%,91.3%,108%,–
C=C(C)[C@@H]1CC[C@]2(C(=O)N3CCN(C)CC3)CC[C@]3(C)[C@H](CC[C@@H]4[C@@]5(C)C/C(=C/c6cccnc6)C(=O)C(C)(C)[C@@H]5CC[C@]43C)[C@@H]12,78.5%,72.7%,107%,88.4%,44.3%,59%,49.4%,75.7%,65%,–
Cc1ccc(-n2cc(-c3ccccc3)c3c2N=NN2CCN=C32)cc1,93.1%,82.3%,97.4%,97.4%,104%,90.2%,105%,99.3%,120%,–
O=C(Cc1ccc(/C=C/C(=O)c2nccs2)cc1)Nc1ccccc1,97.3%,100%,100%,103%,103%,78.5%,88.8%,93.8%,122%,–
O=C1/C=C/[C@@H](O)[C@@H]2C[C@@H](O)C[C@H]2/C=C/CCC[C@H](CCc2cccc3ccccc23)O1,-36% (active),-62% (active),25.2%,21.8%,12.2%,-25.8% (active),19.3%,-44.7% (active),-91.9% (active),–
Cc1cc2c(c(C)c1Cl)C(=O)/C(=C/c1ccc(O)c(O)c1)O2,94.6%,92.9%,104%,90.5%,99.9%,87.3%,97.8%,107%,114%,–
COc1ccc(C(=O)Nc2cccc(C3CCc4c(cc(OC)c(OC)c4OC)O3)c2)cc1 (stereo not given),58.9%,30.1%,75.9%,39.8%,25.7%,42.7%,43.4%,68.7%,67.9%,–
O=C(CSc1nc2ccccc2[nH]1)NCc1ccccc1,100%,95.9%,97.4%,88.5%,103%,98.3%,100%,102%,111%,–
O=C(CCN1CCCC1)Nc1ccc2c(NCc3ccccc3)c3ccccc3nc2c1,–,-2.39% (active),-0.926% (active),-3.52% (active),-34.4% (active),-28.2% (active),-19.7% (active),5.35% (active),-41.6% (active),-9.2% (active)
Cc1nc(N)nc(N[C@@H](C)c2nc3cccc(NCc4ccc(C(=O)NO)cc4)c3c(=O)n2-c2ccccc2)n1,–,81%,80.1%,75.1%,76.3%,35.3%,90.5%,93.9%,47.3%,50.1%
COc1cc(F)c(/C=C/c2cc(/C=C/c3cc(OC)c(OC)cc3F)on2)cc1OC,–,56.8%,96%,107%,72.1%,62.3%,81.3%,87.3%,80%,88.4%
COc1ccc(C(=O)c2cc(C)c(OC)c(C)c2)c(OC)c1OC(=O)C(Cl)Cl,–,6.91% (active),42.8%,17.4%,2.25% (active),-10.8% (active),11%,13.1%,73.5%,21.7%
COc1cc2nc(-c3ccc(C(F)(F)F)cc3)cc(OCCCN3CCCC3)c2cc1OC,–,-8.25% (active),62.8%,63.6%,22%,28.5%,39.9%,48.4%,22.1%,23.2%
N#C/C(=C\c1ccc([N+](=O)[O-])s1)c1nc2cc(Br)ccc2s1,–,-75.9% (active),85.6%,-35.5% (active),-26.9% (active),-45.4% (active),5.93% (active),–,-74.8% (active),-55.2% (active)
Nc1n[nH]c2cccc(C#Cc3cccc(C(=O)Nc4cccc(C(F)(F)F)c4)c3)c12,–,63.2%,86.4%,67.7%,74.7%,60.9%,77.8%,90.6%,–,58.6%
O=C(Cc1ccccc1)NNc1nc(Cl)nc(N2CCN(C(c3ccccc3)c3ccccc3)CC2)n1,–,94.2%,89.7%,98.6%,102%,-26.6% (active),98.5%,95.4%,98.6%,74.3%
N#Cc1c(-c2ccccc2)nc2c(c(-c3ccccc3)nn2-c2ccccc2)c1-c1ccc(O)cc1,–,54%,66.9%,25.3%,9.14% (active),0.943% (active),41.4%,3.44% (active),41.9%,50.1%
COc1cccc(-c2cc(C(=O)Nc3ccc(/C=C/c4ccc(OC5CCN(C)CC5)cc4)cc3)ccc2OC)c1,–,76.2%,5.51% (active),-27.5% (active),-72.3% (active),-46.3% (active),-34% (active),-95.2% (active),29.1%,11%
CN(CCN(C)c1ccc(C(=N)N)cc1)c1ccc(C(=N)N)cc1,–,84%,93.1%,102%,92%,92.4%,103%,107%,134%,35%
O=c1[nH]nc(-c2ccccc2)c2sc3ncc(-c4ccc(Br)cc4)n3c12,–,43.8%,72.3%,48.8%,33.8%,-1.56% (active),82.9%,53%,37.2%,65.3%
O=S(=O)(NCCNc1nccc(-c2c(-c3cccc(F)c3)nc3sccn23)n1)c1ccccc1,–,34.5%,51.5%,60.2%,25.9%,43.7%,25.2%,47.4%,24.2%,–

Compound,growth (NCI-H23 lung),growth (NCI-H226 lung),growth (NCI-H322M lung),growth (HOP-62 NSCLC),growth (NCI-H460 lung),growth (NCI-H522 lung),growth (A549/ATCC NSCLC),growth (786-0 renal),growth (COLO 205 colon),growth (HOP-92 NSCLC)
Oc1ccc(OCCOc2ccc(O)cc2)cc1,–,92%,82.1%,87.6%,48.5%,30.9%,35%,28.3%,108%,94.2%
Cc1cc(C(=O)/C=C/c2ccc[nH]2)ccc1-n1ccc(C(F)(F)F)n1,–,89.8%,97.5%,106%,98.9%,-9.61% (active),84.9%,48.7%,115%,–
O=C(CCN1CCCC1)Nc1ccc2c(NCCCc3ccccc3)c3ccccc3nc2c1,–,42.3%,16.6%,24.7%,-72.2% (active),-49.9% (active),15.5%,24.9%,-50.4% (active),21.5%
COCc1cnccc1NC1CCCCCC1,–,95.7%,98.6%,99.9%,108%,89.9%,96.3%,106%,121%,91.2%
COc1cc2oc(-c3cccc(C(=O)Nc4ccccc4)c3)cc(=O)c2c(O)c1OC,–,73.2%,66.4%,8.89% (active),33.7%,91.3%,60.3%,31.5%,92.3%,5.28% (active)
COc1cccc2c1c1nc3cc(C)c(C)cc3nc1n2CCN(C)C,–,-6.81% (active),24.7%,24.9%,7.95% (active),-4.98% (active),10.6%,36%,9.54% (active),36.1%
OCc1cnccc1NCCCCOc1ccc(Oc2ccccc2)cc1,–,70.1%,94.7%,72.1%,69.6%,62.9%,78.3%,56.8%,-10.4% (active),43%
CC(=O)c1cc2c(N)c(C(=O)Nc3cccc4ccncc34)sc2nc1C,–,104%,105%,91.8%,104%,96%,97.9%,98.5%,102%,75.2%
CC(C)(C)[Si](C)(C)OC1[C@@H](O[Si](C)(C)C(C)(C)C)[C@@H](CNC(=O)NC(=O)CCl)O[C@H]1n1cnc2c(NC(=O)Nc3ccccc3)ncnc21 (stereo not given in full),–,-93.8% (active),120%,-95.5% (active),11.9%,-61.9% (active),1.49% (active),-93.8% (active),-18.3% (active),–
O=Cc1cc2ccccc2nc1Oc1ccc(C(F)(F)F)cc1,–,76.9%,94.9%,80.9%,98.8%,85.4%,98.4%,101%,83.6%,52.8%
CCCCCN1C=C/C(=C\C(=O)N(C)c2ccc(Oc3ccccc3)cc2)c2ccccc21,–,79.1%,89.8%,87.4%,92%,61.1%,82.3%,89.7%,81.6%,47.7%
Cc1ccc(C(=O)/C(=C\c2ccc([N+](=O)[O-])cc2)S(=O)Cc2ccc(Cl)cc2)cc1 (stereo not given),–,66.4%,80.3%,46.7%,30%,-5.71% (active),84.1%,-52.4% (active),20.7%,64.8%
COc1cc2nc(-c3ccc(C(F)(F)F)cc3)cc(OCCCN3CCOCC3)c2cc1OC,–,-10.5% (active),57.2%,51.9%,18.5%,14.6%,29%,21.5%,20%,11.2%
CCCCCOc1ccc(/C=N/Nc2cc(C)nc3ccc(Cl)cc23)cc1,–,88%,44.3%,29.7%,-63.1% (active),-30.6% (active),-8.41% (active),-85.2% (active),-55.9% (active),56.7%
O=C(/C(=C\c1ccc([N+](=O)[O-])cc1)S(=O)Cc1ccc(Cl)cc1)c1ccc(Cl)cc1 (stereo not given),–,92.9%,89.5%,96.1%,76.3%,37.5%,93.8%,32.1%,74.7%,83.6%
CCCCOc1ccc(/C(C)=N/Nc2cc(C)nc3ccc(Br)cc23)cc1,–,89.6%,103%,88.7%,14.2%,96.9%,92.5%,95.1%,26.5%,78.4%
N#C/C(=C\c1cccc(C#N)c1)c1ccccc1,–,105%,104%,92.9%,104%,95.6%,88.8%,105%,104%,120%
COc1ccc(Cc2cnc(NC(=O)c3ccc4c(c3)OCCO4)s2)cc1,–,1.86% (active),41.3%,29.1%,6.33% (active),-2.66% (active),16.1%,26.6%,-6.28% (active),57.8%
C=CCn1c(-c2ccc(-c3nc4ccc(C)cc4[nH]3)cc2)n[nH]c1=S,–,94.1%,102%,97.7%,105%,90.7%,99.2%,107%,120%,117%
c1ccc(Cn2cnc3ccc(-c4nc(-c5ccc6c(c5)ncn6C5CCCCC5)cn5ccnc45)cc32)cc1,–,-63.1% (active),16%,-9.39% (active),-20.3% (active),-35.2% (active),-5.05% (active),-19.4% (active),-29.9% (active),-83.6% (active)
CN(C)CC(O)c1ccc(/C=C/c2ccc(Cl)cc2)cc1 (stereo not given),–,73.4%,-9.83% (active),-50.2% (active),-54.6% (active),-84.4% (active),-92.3% (active),13.8%,-46.4% (active),15.5%
O=C1c2cccc3c(-c4ccc5c(c4)ncn5C4CCCCC4)ccc(c23)C(=O)N1CCO,–,77%,91.8%,81.9%,94.1%,73.7%,95.6%,95.4%,108%,51.1%
N#CC(C(=O)/C(=N/NC(=O)c1ccccc1O)C(C#N)c1ccccc1)c1ccccc1 (stereo not given),–,70.5%,68.4%,30.8%,24.3%,67.9%,20.1%,85.9%,105%,40.4%
Cn1ccnc1C(=O)/C=C/c1ccc(CC(=O)NC2CCCCC2)cc1,–,92.8%,61%,56%,26%,52.1%,64.1%,71.3%,67.9%,75%
O=C(Nc1ncc(Cc2cc(Cl)ccc2Cl)s1)c1cccs1,–,81%,62.7%,55.1%,33.8%,43.9%,38.3%,78.3%,67.5%,48.4%
